The whole screen tested about 5,500 compounds, of which about 2,000 (36%) were called active. Inconclusive results (about 18%) are left out. No stated cut-off is given here; in the data, active means normalized growth mostly below about 0.91 (no sharp cut-off); inconclusive means no clear call, values can overlap the other calls; inactive means mostly above about 0.92. The list shows a part of the results.
Experiment: chemical genetic growth profiling, strain panel (AID 1159580);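 further: tested at 20 µM; growth read once vehicle control cultures reached saturation at 30 °C; 1 = growth at the plate median or of vehicle wells; lower values mean less growth of the strain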
Conditions: S. cerevisiae deletion strains, growth OD
[1] = locus YAL013W, strain DEP1, hits give low values
[2] = locus YBR229C, strain ROT2, hits give low values
[3] = locus YCL061C, strain MRC1, hits give low values
[4] = locus YDL101C, strain DUN1, hits give low values
[5] = locus YDR150W, strain NUM1, hits give low values
[6] = locus YEL061C, strain CIN8, hits give low values
[7] = locus YGR078C, strain PAC10, hits give low values
[8] = locus YHR030C, strain SLT2, hits give low values
[9] = locus YHR087W, strain rtc3, hits give low values
[10] = locus YJL187C, strain SWE1, hits give low values
[11] = locus YJR043C, strain POL32, hits give low values
[12] = locus YJR075W, strain HOC1, hits give low values
[13] = locus YKL190W, strain CNB1, hits give low values
[14] = locus YLR039C, strain RIC1, hits give low values
[15] = locus YLR058C, strain SHM2 (second series), hits give low values
[16] = locus YLR085C, strain ARP6, hits give low values
[17] = locus YLR262C, strain YPT6, hits give low values
[18] = locus YML094W, strain GIM5, hits give low values
[19] = locus YMR219W, strain ESC1, hits give low values
[20] = locus YNL153C, strain GIM3, hits give low values
[21] = locus YNL298W, strain CLA4 (second series), hits give low values
[22] = locus YNL322C, strain KRE1, hits give low values
[23] = locus YNR030W, strain Alg12, hits give low values
[24] = locus YPL055C, strain LGE1, hits give low values
[25] = locus YPL241C, strain CIN2, hits give low values
[26] = locus YPR135W, strain CTF4, hits give low values

Measured: normalized growth

Cc1[nH]n(C)c(=O)c1N=Nc1ccc(Cl)cc1
active: [1] 0.892 | [2] 0.886 | [3] 0.864 | [4] 0.82 | [6] 0.598 | [7] 0.906 | [8] 0.143 | [10] 0.875 | [13] 0.915 | [14] 0.342 | [15] 0.912 | [16] 0.115 | [17] 0.393 | [18] 0.764 | [19] 0.924 | [20] 0.894 | [21] 0.689 | [23] 0.881 | [25] 0.753 | [26] 0.242
inactive: [5] 0.835 | locus YGR229C, strain SMI1, hits give low values 0.979 | [9] 0.926 | [11] 0.945 | [12] 0.912 | locus YNL128W, strain TEP1, hits give low values 0.965 | [22] 0.96 | [24] 0.78

Cc1ccc(N=Nc2c(C)[nH]n(C)c2=O)cc1
inactive: [4] 0.918 | [5] 0.92 | [7] 0.959 | [9] 0.974 | [12] 0.969 | [13] 0.946 | [15] 0.955 | [19] 0.964 | [20] 0.945 | [21] 0.87 | [22] 0.991 | [23] 0.897 | [24] 0.847
active: [1] 0.931 | [2] 0.921 | locus YDL134C, strain PPH21, hits give low values 0.886 | [6] 0.839 | [8] 0.433 | [11] 0.896 | [14] 0.332 | [16] 0.407 | [17] 0.352 | [18] 0.822 | [25] 0.82 | [26] 0.431

COc1cc(/C=C/C(=O)N2CCC=CC2=O)cc(OC)c1OC
inactive: locus YAL021C, strain ccr4, hits give low values 0.948 | locus YAL026C, strain drs2, hits give low values 1 | locus YAL030W, strain snc1, hits give low values 1 | locus YBL061C, strain skt5, hits give low values 0.993 | locus YBR009C, strain hhf1, hits give low values 1.06 | locus YBR023C, strain chs3, hits give low values 0.994 | locus YBR171W, strain sec66, hits give low values 0.995 | locus YBR231C, strain swc5, hits give low values 1.01 | locus YBR279W, strain paf1, hits give low values 0.968 | locus YCL011C, strain gbp2, hits give low values 1 | locus YCL016C, strain dcc1, hits give low values 1.01 | [3] 1.01 | locus YCL069W, strain vba3, hits give low values 0.998 | locus YCR088W, strain abp1, hits give low values 0.996 | locus YDL005C, strain med2, hits give low values 1 | locus YDL040C, strain nat1, hits give low values 0.996 | locus YDR001C, strain nth1, hits give low values 0.992 | locus YDR069C, strain doa4, hits give low values 0.996 | locus YDR137W, strain rgp1, hits give low values 0.856 | locus YDR159W, strain sac3, hits give low values 1.08 | locus YDR195W, strain ref2 1.06 | locus YDR297W, strain sur2, hits give low values 0.997 | locus YDR334W, strain swr1, hits give low values 1.01 | locus YDR335W, strain msn5, hits give low values 1 | locus YDR392W, strain spt3, hits give low values 0.886 | locus YEL003W, strain gim4, hits give low values 1 | locus YEL037C, strain rad23, hits give low values 0.998 | locus YEL061C, strain CIN8 (second series), hits give low values 0.996 | locus YER015W, strain faa2, hits give low values 1.01 | locus YER016W, strain bim1, hits give low values 1.02 | locus YER111C, strain swi4, hits give low values 1.01 | locus YER155C, strain BEM2 (second series), hits give low values 1.06 | locus YFR010W, strain ubp6, hits give low values 0.99 | locus YGL167C, strain pmr1, hits give low values 1 | locus YGL173C, strain kem1, hits give low values 0.995 | locus YGL227W, strain vid30, hits give low values 1.01 | locus YGL240W, strain doc1, hits give low values 1.08 | locus YGL253W, strain hxk2, hits give low values 0.984 | locus YHR013C, strain ard1, hits give low values 0.938 | locus YHR027C, strain rpn1, hits give low values 0.995 | [8] 0.935 | locus YHR079C, strain IRE1, hits give low values 0.953 | locus YHR142W, strain chs7, hits give low values 0.944 | locus YJL092W, strain hpr5, hits give low values 0.994 | locus YJL095W, strain BCK1 (second series), hits give low values 1.01 | locus YJL095W, strain BCK1, hits give low values 0.97 | locus YJL115W, strain asf1, hits give low values 1.03 | locus YJL129C, strain trk1, hits give low values 0.994 | locus YJL154C, strain vps35, hits give low values 0.998 | locus YJL164C, strain tpk1, hits give low values 0.979 | locus YJL166W, strain qcr8, hits give low values 1 | [10] 0.996 | locus YJR066W, strain TOR1, hits give low values 0.883 | locus YKL160W, strain elf1, hits give low values 0.918 | locus YKR026C, strain gcn3, hits give low values 0.986 | locus YKR091W, strain srl3, hits give low values 1 | locus YLL001W, strain dnm1, hits give low values 1.01 | locus YLL026W, hits give low values 1.01 | locus YLL041C, strain sdh2, hits give low values 0.992 | locus YLR027C, strain aat2, hits give low values 0.988 | locus YLR113W, strain HOG1, hits give low values 0.941 | locus YLR221C, strain rsa3, hits give low values 0.97 | locus YLR258W, strain gsy2, hits give low values 1.03 | locus YLR262C, strain YPT6 (second series), hits give low values 0.886 | locus YLR320W, strain mms22, hits give low values 1.01 | locus YLR342W, strain FKS1, hits give low values 0.998 | locus YLR357W, strain rsc2, hits give low values 1.13 | locus YLR370C, strain arc18, hits give low values 0.986 | locus YLR384C, strain iki3, hits give low values 1 | locus YML120C, strain ndi1, hits give low values 0.972 | locus YMR058W, strain fet3, hits give low values 0.993 | locus YMR125W, strain sto1, hits give low values 1.07 | locus YMR129W, hits give low values 1.01 | locus YMR205C, strain PFK2, hits give low values 1.06 | locus YMR231W, strain pep5, hits give low values 0.998 | locus YNL071W, strain lat1, hits give low values 0.975 | locus YNL183C, strain NPR1, hits give low values 0.93 | locus YNL209W, strain ssb2, hits give low values 0.997 | locus YNL248C, strain rpa49, hits give low values 0.972 | locus YNL322C, strain KRE1 (second series), hits give low values 1.02 | locus YNR049C, strain mso1, hits give low values 0.999 | locus YOR001W, strain rrp6, hits give low values 0.945 | locus YOR070C, strain gyp1, hits give low values 1.02 | locus YOR080W, strain dia2, hits give low values 1.01 | locus YOR083W, strain WHI5, hits give low values 0.951 | locus YOR106W, strain vam3, hits give low values 0.964 | locus YOR231W, strain MKK1, hits give low values 0.954 | locus YOR265W, strain rbl2, hits give low values 0.996 | locus YOR270C, strain vph1, hits give low values 0.976 | locus YOR290C, strain snf2, hits give low values 0.969 | locus YPL051W, strain arl3, hits give low values 0.966 | locus YPL078C, strain atp4, hits give low values 0.939 | locus YPL106C, strain sse1, hits give low values 1.01 | locus YPL240C, strain hsp82, hits give low values 1.01 | locus YPL256C, strain CLN2, hits give low values 0.964
